According to article PMC7862700, “An all-to-all approach to the identification of sequence-specific readers for epigenetic DNA modifications on cytosine”:

Assays:
Assay in all cases: DAPPL (digital affinity profiling via proximity ligation, sequencing); 10 mM Tris-HCl pH 7.5, 50 mM NaCl, 1 mM DTT, 4% glycerol, room temperature, 30 min; GST-TFs on glutathione beads, 16-mer random dsDNA library, 0.1% formaldehyde crosslink after washing; high values mean tight binding
FEV = target: T1, FEV (Homo sapiens, UniProt Q99581 1-238); conditions: protein: recombinant; tags: N-terminal GST; dsDNA, one strand shown
T1 sequence: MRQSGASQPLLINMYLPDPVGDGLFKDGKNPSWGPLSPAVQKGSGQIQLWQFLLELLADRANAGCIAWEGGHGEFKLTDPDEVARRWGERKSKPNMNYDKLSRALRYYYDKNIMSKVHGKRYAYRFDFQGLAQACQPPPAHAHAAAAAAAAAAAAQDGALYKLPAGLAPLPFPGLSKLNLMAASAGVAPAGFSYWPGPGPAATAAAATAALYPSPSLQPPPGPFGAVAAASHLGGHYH
Summary of the method: (§1)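 Yeast served to express human transcription factors as GST fusions, which were then captured on glutathione beads and labelled with DNA barcodes. Pooled with a tag-only sample, they were incubated with 200 nmole of a 16-mer random double-stranded DNA library for 30 min at room temperature in Tris/NaCl/DTT/glycerol buffer, washed, crosslinked with 0.1% formaldehyde, ligated by proximity, amplified by PCR and sequenced. Dividing each hexamer's read frequency for a factor by its frequency for the tag-only sample gives the binding signal.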

ETV5 = ETV5 (Homo sapiens, UniProt P41161 1-510); conditions: protein: recombinant; tags: N-terminal GST; dsDNA, one strand shown
ETV5, sequence (P41161 whole entry): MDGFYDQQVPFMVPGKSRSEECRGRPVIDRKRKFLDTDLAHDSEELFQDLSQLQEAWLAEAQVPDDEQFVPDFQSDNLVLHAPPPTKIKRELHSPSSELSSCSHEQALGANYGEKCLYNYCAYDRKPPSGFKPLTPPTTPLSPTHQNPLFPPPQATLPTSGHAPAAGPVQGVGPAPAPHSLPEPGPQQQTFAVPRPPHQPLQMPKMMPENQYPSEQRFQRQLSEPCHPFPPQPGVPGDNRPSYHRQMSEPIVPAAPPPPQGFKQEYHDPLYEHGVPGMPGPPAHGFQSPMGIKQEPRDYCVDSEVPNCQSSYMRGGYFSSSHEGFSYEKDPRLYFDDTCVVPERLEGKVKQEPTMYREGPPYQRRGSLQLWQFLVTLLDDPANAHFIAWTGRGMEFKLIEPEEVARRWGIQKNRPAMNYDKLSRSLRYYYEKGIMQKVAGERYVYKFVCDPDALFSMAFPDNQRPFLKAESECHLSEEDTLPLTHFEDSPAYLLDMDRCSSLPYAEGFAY
Summary of the method: as §1

HSF1 = HSF1 (Homo sapiens, UniProt Q00613 1-529); conditions: protein: recombinant; tags: N-terminal GST; chain copies: 3; dsDNA, one strand shown
HSF1, sequence (Q00613 whole entry): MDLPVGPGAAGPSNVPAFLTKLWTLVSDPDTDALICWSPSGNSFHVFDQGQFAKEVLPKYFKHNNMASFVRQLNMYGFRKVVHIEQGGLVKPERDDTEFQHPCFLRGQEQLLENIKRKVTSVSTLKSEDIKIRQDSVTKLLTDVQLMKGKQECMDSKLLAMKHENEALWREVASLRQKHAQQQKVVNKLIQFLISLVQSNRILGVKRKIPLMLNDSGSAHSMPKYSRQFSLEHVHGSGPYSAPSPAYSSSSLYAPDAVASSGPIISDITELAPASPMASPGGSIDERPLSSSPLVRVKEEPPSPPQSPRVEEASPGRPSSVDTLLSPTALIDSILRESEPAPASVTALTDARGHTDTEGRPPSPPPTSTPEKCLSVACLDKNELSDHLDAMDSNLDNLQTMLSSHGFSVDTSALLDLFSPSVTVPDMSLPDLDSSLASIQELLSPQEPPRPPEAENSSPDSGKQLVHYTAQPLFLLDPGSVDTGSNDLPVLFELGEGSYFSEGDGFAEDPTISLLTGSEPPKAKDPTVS
Summary of the method: as §1

SPIC = target: T2, SPIC (Homo sapiens, UniProt Q8N5J4 1-248); conditions: protein: recombinant; tags: N-terminal GST; dsDNA, one strand shown
T2 sequence: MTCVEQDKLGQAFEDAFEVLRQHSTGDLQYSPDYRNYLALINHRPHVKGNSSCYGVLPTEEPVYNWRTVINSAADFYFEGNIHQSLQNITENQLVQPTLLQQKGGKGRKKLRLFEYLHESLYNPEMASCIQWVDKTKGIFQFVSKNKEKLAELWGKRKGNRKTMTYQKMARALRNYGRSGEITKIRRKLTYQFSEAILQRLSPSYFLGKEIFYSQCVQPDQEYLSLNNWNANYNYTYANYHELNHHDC
Summary of the method: as §1

ELF4 = ELF4 (Homo sapiens, UniProt Q99607 1-663); conditions: protein: recombinant; tags: N-terminal GST; dsDNA, one strand shown
ELF4, sequence (Q99607 whole entry): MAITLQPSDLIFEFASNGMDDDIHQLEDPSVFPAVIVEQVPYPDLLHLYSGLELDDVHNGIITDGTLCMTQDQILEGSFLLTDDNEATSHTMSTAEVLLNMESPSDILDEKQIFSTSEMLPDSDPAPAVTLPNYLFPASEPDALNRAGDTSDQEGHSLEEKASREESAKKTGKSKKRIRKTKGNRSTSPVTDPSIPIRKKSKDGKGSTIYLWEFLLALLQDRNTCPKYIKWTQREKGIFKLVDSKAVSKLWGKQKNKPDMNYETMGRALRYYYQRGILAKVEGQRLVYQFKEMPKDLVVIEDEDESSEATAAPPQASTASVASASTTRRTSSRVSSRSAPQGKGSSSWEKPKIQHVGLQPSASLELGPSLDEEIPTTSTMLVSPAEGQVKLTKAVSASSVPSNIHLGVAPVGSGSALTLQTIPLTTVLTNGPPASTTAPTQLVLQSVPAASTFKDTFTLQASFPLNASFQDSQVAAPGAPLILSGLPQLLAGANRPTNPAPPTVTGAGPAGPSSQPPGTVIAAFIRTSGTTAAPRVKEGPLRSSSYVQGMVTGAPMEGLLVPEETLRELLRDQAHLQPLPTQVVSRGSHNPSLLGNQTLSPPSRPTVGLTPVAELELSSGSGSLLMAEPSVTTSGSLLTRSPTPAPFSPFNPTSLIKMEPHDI
Summary of the method: as §1

ELK4 = target: T3, ELK4 (Homo sapiens, UniProt P28324-2 1-405); conditions: protein: recombinant; tags: N-terminal GST; dsDNA, one strand shown
T3 sequence: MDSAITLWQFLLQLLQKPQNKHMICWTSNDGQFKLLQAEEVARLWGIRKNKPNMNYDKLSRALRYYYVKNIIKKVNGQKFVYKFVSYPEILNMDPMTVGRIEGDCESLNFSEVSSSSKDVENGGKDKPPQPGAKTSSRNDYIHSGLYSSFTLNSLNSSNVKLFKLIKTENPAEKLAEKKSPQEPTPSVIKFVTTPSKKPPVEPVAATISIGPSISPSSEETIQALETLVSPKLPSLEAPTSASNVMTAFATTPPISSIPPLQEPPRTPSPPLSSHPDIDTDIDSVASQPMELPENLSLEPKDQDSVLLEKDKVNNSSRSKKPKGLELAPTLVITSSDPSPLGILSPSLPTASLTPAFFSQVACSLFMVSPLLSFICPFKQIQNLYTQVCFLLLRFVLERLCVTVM
Summary of the method: as §1

ETV2 = target: T4, ETV2 (Homo sapiens, UniProt O00321 1-342); conditions: protein: recombinant; tags: N-terminal GST; dsDNA, one strand shown
T4 sequence: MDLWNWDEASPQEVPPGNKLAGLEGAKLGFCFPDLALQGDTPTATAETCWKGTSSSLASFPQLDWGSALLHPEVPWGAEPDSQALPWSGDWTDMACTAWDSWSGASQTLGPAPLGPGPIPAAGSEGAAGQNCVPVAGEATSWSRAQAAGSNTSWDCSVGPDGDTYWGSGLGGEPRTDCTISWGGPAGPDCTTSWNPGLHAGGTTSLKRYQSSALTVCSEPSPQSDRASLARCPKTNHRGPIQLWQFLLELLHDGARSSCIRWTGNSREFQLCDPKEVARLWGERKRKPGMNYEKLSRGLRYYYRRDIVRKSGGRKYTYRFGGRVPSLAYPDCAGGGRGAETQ
Summary of the method: as §1

ELF3 = target: T5, ELF3 (Homo sapiens, UniProt P78545 1-371); conditions: protein: recombinant; tags: N-terminal GST; dsDNA, one strand shown
T5 sequence: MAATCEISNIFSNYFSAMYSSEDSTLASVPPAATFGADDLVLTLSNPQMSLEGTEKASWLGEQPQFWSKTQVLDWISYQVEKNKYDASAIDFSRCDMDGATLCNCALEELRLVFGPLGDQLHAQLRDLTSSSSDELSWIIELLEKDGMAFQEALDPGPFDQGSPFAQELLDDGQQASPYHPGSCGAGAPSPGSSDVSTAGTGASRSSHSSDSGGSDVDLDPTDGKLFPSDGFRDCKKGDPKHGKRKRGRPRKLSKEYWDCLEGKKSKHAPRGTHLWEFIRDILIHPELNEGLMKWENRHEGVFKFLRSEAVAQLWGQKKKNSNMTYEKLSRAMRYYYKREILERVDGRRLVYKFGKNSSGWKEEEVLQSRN
Summary of the method: as §1

CRX = CRX (Homo sapiens, UniProt O43186 1-299); conditions: protein: recombinant; tags: N-terminal GST; dsDNA, one strand shown
CRX, sequence (O43186 whole entry): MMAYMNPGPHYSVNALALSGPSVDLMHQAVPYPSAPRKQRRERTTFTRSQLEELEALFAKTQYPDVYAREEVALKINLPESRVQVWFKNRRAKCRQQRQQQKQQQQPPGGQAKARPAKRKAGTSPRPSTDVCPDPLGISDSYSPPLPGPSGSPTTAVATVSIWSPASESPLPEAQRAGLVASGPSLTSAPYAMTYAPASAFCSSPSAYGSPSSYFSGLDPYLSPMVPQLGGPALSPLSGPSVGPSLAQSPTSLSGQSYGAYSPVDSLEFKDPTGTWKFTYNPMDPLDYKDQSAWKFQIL
Summary of the method: as §1

TGGAAT
binding signal (FEV): 1.21 fold enrichment (6-mer frequency, TF over GST control)
binding signal (ETV5): 1.22 fold enrichment (6-mer frequency, TF over GST control)
binding signal (HSF1): 2.63 fold enrichment (6-mer frequency, TF over GST control)
binding signal (SPIC): 1.22 fold enrichment (6-mer frequency, TF over GST control)
binding signal (ELF4): 1.14 fold enrichment (6-mer frequency, TF over GST control)
binding signal (ELK4): 1.21 fold enrichment (6-mer frequency, TF over GST control)
binding signal (ETV2): 1.47 fold enrichment (6-mer frequency, TF over GST control)
binding signal (ELF3): 1.21 fold enrichment (6-mer frequency, TF over GST control)
binding signal (CRX): 1.77 fold enrichment (6-mer frequency, TF over GST control)
